Common to all, as to test: DAPPL (digital affinity profiling via proximity ligation, sequencing); 10 mM Tris-HCl pH 7.5, 50 mM NaCl, 1 mM DTT, 4% glycerol, room temperature, 30 min; GST-TFs on glutathione beads, 16-mer random dsDNA library, 0.1% formaldehyde crosslink after washing; high values mean tight binding
The target of assay [1] is T1, FEV (Homo sapiens, UniProt Q99581 1-238).
T1 sequence: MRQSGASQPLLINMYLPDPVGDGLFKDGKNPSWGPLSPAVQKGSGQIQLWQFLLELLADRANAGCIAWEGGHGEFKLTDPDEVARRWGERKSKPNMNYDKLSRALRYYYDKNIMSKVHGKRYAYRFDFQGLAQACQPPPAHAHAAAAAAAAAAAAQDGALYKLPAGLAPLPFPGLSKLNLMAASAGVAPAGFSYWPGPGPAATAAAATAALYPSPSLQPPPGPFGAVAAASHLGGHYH
Particulars: protein: recombinant; tags: N-terminal GST; dsDNA, one strand shown. The method in brief: (§1)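 Binding signal is given per hexamer as its read frequency for a factor divided by its frequency in the tag-only sample. GST-fused human transcription factors were expressed in yeast, captured on glutathione beads, barcoded with DNA and pooled with that sample, then incubated with 200 nmole of a 16-mer random double-stranded DNA library in Tris/NaCl/DTT/glycerol buffer for 30 min at room temperature. The pools were then washed, crosslinked, proximity-ligated, amplified by PCR and sequenced on an Illumina NextSeq500.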

In assay [2] the target is ETV5 (Homo sapiens, UniProt P41161 1-510). Particulars: protein: recombinant; tags: N-terminal GST; dsDNA, one strand shown. The method in brief: as §1
Assay [3] addresses HSF1 (Homo sapiens, UniProt Q00613 1-529). To be noted: protein: recombinant; tags: N-terminal GST; chain copies: 3; dsDNA, one strand shown. An outline of the steps: as §1
Assay [4] has as its target T2, SPIC (Homo sapiens, UniProt Q8N5J4 1-248).
T2 sequence: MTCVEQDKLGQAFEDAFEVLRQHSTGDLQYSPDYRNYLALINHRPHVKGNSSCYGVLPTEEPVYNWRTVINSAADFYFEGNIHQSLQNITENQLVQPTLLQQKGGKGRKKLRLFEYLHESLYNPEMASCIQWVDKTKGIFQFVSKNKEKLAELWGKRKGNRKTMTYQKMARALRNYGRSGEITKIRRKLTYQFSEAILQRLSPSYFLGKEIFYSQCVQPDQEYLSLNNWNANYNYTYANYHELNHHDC
To be noted: protein: recombinant; tags: N-terminal GST; dsDNA, one strand shown. An outline of the steps: as §1

Assay [5] concerns the target ELF4 (Homo sapiens, UniProt Q99607 1-663). To be noted: protein: recombinant; tags: N-terminal GST; dsDNA, one strand shown. The method in brief:
as §1

The target in assay [6] is T3, ELK4 (Homo sapiens, UniProt P28324-2 1-405).
T3 sequence: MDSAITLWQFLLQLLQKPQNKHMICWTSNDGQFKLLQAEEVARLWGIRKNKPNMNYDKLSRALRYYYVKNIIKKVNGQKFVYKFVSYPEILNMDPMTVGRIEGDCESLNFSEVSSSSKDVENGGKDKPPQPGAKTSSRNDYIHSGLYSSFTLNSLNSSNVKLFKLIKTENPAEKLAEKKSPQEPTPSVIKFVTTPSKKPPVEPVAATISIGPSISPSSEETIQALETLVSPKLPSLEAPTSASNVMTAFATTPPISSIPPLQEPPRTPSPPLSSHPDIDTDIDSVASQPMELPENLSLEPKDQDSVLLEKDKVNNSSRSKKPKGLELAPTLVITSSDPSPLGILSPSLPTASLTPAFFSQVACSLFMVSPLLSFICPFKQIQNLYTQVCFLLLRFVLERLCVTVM
Particulars: protein: recombinant; tags: N-terminal GST; dsDNA, one strand shown. The method in brief: as §1

Assay [7] addresses T4, ETV2 (Homo sapiens, UniProt O00321 1-342).
T4 sequence: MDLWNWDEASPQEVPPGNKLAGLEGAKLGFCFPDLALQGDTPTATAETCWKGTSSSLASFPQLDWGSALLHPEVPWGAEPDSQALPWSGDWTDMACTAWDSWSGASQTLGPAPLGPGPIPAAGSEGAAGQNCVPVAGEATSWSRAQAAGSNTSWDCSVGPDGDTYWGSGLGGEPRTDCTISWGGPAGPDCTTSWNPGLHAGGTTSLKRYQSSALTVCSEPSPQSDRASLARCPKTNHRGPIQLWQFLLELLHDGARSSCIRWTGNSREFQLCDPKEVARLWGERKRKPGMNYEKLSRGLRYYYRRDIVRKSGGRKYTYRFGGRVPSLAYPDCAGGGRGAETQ
Particulars: protein: recombinant; tags: N-terminal GST; dsDNA, one strand shown. The method in brief: as §1

Assay [8] concerns the target T5, ELF3 (Homo sapiens, UniProt P78545 1-371).
T5 sequence: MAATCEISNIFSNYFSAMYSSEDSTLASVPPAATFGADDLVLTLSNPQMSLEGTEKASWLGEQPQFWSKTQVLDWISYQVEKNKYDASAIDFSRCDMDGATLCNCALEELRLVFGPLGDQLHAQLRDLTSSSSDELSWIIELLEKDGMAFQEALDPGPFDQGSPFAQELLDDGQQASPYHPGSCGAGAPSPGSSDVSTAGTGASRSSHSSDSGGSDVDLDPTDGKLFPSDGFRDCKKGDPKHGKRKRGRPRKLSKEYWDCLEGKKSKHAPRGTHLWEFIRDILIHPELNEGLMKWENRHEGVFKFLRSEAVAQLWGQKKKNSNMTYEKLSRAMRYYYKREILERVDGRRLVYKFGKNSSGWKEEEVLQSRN
To be noted: protein: recombinant; tags: N-terminal GST; dsDNA, one strand shown. The method in brief:
as §1

For assay [9], the target named is CRX (Homo sapiens, UniProt O43186 1-299). To be noted: protein: recombinant; tags: N-terminal GST; dsDNA, one strand shown. The method in brief:
as §1

Assay [10] has as its target ETV1 (Homo sapiens, UniProt P50549 1-477). Particulars: protein: recombinant; tags: N-terminal GST; dsDNA, one strand shown. The method in brief:
as §1

For assay [11], the target named is T6, ERF (Homo sapiens, UniProt P50548 1-548).
T6 sequence: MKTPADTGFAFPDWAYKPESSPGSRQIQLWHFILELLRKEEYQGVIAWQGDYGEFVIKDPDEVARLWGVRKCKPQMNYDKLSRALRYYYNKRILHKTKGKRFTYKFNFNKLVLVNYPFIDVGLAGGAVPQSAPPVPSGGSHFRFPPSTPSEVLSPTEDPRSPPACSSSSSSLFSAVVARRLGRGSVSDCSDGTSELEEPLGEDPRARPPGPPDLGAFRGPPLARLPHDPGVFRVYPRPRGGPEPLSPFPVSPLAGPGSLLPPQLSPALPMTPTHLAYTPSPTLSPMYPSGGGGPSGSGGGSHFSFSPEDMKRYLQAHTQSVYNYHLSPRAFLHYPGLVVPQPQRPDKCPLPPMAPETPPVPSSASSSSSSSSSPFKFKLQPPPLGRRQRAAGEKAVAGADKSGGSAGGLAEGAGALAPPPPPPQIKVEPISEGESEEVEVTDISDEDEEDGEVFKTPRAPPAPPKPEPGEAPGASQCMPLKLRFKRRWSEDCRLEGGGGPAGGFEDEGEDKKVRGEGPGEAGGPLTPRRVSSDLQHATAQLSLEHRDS
Particulars: protein: recombinant; tags: N-terminal GST; dsDNA, one strand shown. An outline of the steps: as §1

Assay [12] concerns the target T7, ETV3L (Homo sapiens, UniProt Q6ZN32 1-361).
T7 sequence: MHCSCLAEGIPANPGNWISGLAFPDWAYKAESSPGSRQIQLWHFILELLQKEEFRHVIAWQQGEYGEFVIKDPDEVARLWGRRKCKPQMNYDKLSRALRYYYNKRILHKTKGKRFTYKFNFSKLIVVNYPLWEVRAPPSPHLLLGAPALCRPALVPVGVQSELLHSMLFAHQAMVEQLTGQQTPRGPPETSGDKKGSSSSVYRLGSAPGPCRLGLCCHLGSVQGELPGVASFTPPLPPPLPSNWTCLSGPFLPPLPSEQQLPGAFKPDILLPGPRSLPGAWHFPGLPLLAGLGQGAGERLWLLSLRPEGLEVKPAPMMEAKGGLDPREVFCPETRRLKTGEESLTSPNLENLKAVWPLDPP
To be noted: protein: recombinant; tags: N-terminal GST; dsDNA, one strand shown. The method in brief: as §1

The target in assay [13] is T8, ETS2 (Homo sapiens, UniProt P15036 1-469).
T8 sequence: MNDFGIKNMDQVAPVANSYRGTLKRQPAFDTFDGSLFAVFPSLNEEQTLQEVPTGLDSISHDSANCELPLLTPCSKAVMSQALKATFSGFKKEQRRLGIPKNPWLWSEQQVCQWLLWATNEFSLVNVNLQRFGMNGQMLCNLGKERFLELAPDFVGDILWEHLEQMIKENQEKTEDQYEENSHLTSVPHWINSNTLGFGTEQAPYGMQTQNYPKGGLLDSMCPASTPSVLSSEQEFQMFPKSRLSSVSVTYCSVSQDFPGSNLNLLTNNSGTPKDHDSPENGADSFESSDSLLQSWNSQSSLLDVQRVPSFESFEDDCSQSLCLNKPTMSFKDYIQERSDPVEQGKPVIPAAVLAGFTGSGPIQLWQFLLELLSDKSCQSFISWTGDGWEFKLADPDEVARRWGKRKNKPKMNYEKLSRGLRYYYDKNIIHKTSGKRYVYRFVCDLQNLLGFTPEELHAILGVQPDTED
Particulars: protein: recombinant; tags: N-terminal GST; dsDNA, one strand shown. The method in brief:
as §1

Assay [14] has as its target T9, SPDEF (Homo sapiens, UniProt O95238 1-335).
T9 sequence: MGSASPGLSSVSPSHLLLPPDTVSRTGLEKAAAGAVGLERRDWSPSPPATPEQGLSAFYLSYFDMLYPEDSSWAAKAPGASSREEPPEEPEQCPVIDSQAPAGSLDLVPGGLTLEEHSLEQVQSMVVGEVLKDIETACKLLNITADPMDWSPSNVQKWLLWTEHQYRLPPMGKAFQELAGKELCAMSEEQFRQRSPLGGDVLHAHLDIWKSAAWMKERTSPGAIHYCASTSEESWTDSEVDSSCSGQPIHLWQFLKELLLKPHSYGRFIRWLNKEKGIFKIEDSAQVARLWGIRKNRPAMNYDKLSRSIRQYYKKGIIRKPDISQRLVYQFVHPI
Particulars: protein: recombinant; tags: N-terminal GST; dsDNA, one strand shown. The method in brief:
as §1

The target in assay [15] is T10, ETV7 (Homo sapiens, UniProt Q9Y603 1-341).
T10 sequence: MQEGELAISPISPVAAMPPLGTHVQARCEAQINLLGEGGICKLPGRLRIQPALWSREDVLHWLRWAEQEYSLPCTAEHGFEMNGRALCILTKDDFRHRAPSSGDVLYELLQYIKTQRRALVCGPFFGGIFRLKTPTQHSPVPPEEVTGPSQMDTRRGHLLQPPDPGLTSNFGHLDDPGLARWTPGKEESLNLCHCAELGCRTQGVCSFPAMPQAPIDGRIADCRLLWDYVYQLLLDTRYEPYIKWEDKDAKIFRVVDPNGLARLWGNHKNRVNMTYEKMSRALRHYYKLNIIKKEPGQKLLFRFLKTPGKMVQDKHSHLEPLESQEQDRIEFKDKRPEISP
To be noted: protein: recombinant; tags: N-terminal GST; dsDNA, one strand shown. An outline of the steps: as §1

For assay [16], the target named is T11, ELF5 (Homo sapiens, UniProt Q9UKW6-2 1-255).
T11 sequence: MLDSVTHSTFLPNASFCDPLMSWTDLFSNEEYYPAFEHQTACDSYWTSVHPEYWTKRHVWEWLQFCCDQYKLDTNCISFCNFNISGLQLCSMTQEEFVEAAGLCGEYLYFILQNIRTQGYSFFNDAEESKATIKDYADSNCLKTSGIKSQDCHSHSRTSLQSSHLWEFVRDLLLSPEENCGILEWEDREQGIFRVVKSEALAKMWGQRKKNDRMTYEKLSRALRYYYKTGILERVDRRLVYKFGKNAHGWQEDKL
Particulars: protein: recombinant; tags: N-terminal GST; dsDNA, one strand shown. The method in brief: as §1

Assay [17] concerns the target T12, ETV3 (Homo sapiens, UniProt P41162-2 1-143).
T12 sequence: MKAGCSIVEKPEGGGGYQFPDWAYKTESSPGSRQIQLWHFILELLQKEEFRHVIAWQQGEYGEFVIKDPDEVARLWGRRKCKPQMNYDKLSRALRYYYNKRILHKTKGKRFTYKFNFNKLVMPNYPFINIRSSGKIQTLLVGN
Particulars: protein: recombinant; tags: N-terminal GST; dsDNA, one strand shown. The method in brief:
as §1

Assay [18] has as its target ETV6 (Homo sapiens, UniProt P41212 1-452). Particulars: protein: recombinant; tags: N-terminal GST; dsDNA, one strand shown. The method in brief: as §1

ETV5, sequence (P41161 whole entry): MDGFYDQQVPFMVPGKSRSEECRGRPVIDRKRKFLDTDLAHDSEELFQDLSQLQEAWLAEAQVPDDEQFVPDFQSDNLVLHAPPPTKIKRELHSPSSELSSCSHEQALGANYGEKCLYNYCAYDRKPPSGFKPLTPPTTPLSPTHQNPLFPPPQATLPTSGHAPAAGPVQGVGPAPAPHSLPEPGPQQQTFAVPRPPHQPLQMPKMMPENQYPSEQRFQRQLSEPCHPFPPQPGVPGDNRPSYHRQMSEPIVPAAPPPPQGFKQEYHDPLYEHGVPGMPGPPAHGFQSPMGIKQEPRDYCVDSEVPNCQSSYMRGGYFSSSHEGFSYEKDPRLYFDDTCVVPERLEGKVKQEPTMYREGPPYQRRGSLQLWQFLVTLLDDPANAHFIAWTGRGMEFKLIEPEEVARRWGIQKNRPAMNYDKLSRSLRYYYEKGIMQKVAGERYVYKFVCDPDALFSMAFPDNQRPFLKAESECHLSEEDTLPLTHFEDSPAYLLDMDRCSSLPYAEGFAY
ELF4, sequence (Q99607 whole entry): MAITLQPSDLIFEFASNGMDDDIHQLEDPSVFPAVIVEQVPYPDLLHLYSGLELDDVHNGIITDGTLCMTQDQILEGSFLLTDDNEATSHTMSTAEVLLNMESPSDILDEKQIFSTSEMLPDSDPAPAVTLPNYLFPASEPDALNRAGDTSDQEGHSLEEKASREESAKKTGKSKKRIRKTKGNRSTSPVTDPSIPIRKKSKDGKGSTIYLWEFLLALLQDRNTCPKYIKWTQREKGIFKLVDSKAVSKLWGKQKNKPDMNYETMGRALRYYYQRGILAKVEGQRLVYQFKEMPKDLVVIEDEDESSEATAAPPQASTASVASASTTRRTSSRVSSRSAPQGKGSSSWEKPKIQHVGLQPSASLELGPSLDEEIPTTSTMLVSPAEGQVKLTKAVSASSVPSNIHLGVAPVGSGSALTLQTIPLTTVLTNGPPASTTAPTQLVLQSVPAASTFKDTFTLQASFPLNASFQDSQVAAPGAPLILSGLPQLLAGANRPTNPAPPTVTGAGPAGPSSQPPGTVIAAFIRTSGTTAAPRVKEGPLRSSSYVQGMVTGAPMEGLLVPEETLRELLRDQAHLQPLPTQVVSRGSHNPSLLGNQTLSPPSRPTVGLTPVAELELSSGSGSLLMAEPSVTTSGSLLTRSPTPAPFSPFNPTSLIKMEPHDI
ETV1, sequence (P50549 whole entry): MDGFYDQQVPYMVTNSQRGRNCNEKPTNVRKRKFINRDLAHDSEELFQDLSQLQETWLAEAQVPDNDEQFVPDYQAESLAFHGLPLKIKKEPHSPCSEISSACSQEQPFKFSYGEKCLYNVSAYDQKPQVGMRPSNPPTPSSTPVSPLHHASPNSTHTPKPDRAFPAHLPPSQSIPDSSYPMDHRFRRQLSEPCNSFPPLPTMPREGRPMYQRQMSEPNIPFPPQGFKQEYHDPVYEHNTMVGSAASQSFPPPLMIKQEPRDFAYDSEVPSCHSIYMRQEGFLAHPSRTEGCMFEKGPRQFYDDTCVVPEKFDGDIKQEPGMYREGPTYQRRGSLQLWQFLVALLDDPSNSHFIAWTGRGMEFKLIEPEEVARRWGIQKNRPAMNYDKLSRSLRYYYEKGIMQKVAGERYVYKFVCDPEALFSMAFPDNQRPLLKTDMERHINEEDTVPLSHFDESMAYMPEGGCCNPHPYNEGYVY
CRX, sequence (O43186 whole entry): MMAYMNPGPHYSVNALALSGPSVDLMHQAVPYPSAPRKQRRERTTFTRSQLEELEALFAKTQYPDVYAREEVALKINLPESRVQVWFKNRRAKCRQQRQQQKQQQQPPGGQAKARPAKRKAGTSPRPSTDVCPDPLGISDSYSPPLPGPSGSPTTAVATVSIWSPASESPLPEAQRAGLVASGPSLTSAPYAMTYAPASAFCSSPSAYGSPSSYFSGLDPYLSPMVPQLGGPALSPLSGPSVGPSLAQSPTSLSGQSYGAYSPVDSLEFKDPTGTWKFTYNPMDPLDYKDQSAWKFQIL
HSF1, sequence (Q00613 whole entry): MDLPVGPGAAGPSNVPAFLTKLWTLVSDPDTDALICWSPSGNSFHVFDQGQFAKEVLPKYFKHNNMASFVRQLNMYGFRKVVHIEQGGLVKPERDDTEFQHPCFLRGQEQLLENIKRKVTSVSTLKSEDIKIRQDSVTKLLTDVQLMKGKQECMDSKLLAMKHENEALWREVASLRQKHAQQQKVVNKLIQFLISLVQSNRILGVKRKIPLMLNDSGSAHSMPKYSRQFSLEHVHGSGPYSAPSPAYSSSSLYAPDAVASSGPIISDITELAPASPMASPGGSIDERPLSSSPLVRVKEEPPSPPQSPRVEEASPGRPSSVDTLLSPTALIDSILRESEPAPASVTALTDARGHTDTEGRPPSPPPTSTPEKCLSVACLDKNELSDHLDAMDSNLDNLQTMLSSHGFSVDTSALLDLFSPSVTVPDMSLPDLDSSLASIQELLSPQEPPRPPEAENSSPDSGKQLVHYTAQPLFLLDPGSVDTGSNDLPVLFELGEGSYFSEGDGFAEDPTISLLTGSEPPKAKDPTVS
ETV6, sequence (P41212 whole entry): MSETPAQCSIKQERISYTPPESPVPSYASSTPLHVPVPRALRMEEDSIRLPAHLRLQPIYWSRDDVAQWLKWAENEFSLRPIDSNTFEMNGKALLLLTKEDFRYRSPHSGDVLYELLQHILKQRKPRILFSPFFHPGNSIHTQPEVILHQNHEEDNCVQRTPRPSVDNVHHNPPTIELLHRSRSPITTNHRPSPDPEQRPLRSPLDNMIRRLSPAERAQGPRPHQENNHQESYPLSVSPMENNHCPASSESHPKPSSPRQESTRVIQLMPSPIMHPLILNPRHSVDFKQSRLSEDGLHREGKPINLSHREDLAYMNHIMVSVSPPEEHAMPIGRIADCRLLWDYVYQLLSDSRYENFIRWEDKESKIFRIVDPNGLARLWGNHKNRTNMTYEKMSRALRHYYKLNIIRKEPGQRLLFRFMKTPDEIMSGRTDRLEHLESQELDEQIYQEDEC

As for ATGGCC, the binding signal in assay [1] was 1.45 fold enrichment (6-mer frequency, TF over GST control); in assay [2], 1.42 fold enrichment (6-mer frequency, TF over GST control); in [3], 1.23 fold enrichment (6-mer frequency, TF over GST control); in assay [4], 1.52 fold enrichment (6-mer frequency, TF over GST control); in assay [5] it was 1.44 fold enrichment (6-mer frequency, TF over GST control); in assay [6], 1.48 fold enrichment (6-mer frequency, TF over GST control). In addition, the binding signal was 1.41 fold enrichment (6-mer frequency, TF over GST control) in assay [7]; 1.5 fold enrichment (6-mer frequency, TF over GST control) in assay [8]; 1.08 fold enrichment (6-mer frequency, TF over GST control) in assay [9]; 1.38 fold enrichment (6-mer frequency, TF over GST control) in [10]; 1.27 fold enrichment (6-mer frequency, TF over GST control) in assay [11]; 1.32 fold enrichment (6-mer frequency, TF over GST control) in assay [12]. Moreover, the binding signal is 1.37 fold enrichment (6-mer frequency, TF over GST control) in assay [13]; 1.32 fold enrichment (6-mer frequency, TF over GST control) in [14]; 1.44 fold enrichment (6-mer frequency, TF over GST control) in [15]; 1.32 fold enrichment (6-mer frequency, TF over GST control) in [16]; 1.39 fold enrichment (6-mer frequency, TF over GST control) in [17]; 1.34 fold enrichment (6-mer frequency, TF over GST control) in assay [18].

The values are drawn from publication PMC7862700, “An all-to-all approach to the identification of sequence-specific readers for epigenetic DNA modifications on cytosine”.
